High-throughput results as filed in PubChem BioAssay.
The list is not random: actives were taken first. Their share in the collection is about 2.4%.
FEN1 inhibitor: human FEN1 inhibition | Recombinant FEN1 flap cleavage, fluorescence, 15 min | Potency, µM (top dose mostly 114 µM), for the others: at the top dose activity change, negative = inhibition, actives largely listed as inhibitors | 0.35% of 390,000 active | AID 588795; further: potency means the concentration at half of the fitted maximal effect; on the % scale 0 is the no-effect control and ±100 the full control effect; nearly all actives have a fitted effect of over 65% in size
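Reaction started by adding substrate (50 nM final) to 10 nM enzyme after 15 min room-temperature compound preincubation. Reads at 0 and 15 min, with data normalized and fitted to a four-parameter Hill equation.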
WRN inhibitor: WRN helicase (human) inhibition | Potency, µM (titrated, usually from 114 µM), for the others: at the top dose activity change, negative = inhibition, hits mostly inhibitors | WRN helicase unwinding, fluorescent forked duplex, kinetic | Q14191 | 0.46% of 360,000 active | AID 651768; further: potency means the concentration at half of the fitted maximal effect; on the % scale 0 is the no-effect control and ±100 the full control effect; nearly all actives have a fitted effect of over 55% in size
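Screening of the MLSMR collection measured strand separation of a quenched forked DNA duplex (100 nM) by 20 nM WRN with 2 mM ATP, all final. Compounds were preincubated with enzyme 15 min at room temperature.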
Pol beta inh: blocks human DNA polymerase beta activity. AID 485314. Potency, µM (titrated, usually from 114 µM), without a hit: at the highest dose activity change, negative = inhibition, hits mostly inhibitors. P06746. 1.3% of 340,000 active. Pol beta primer extension/strand displacement, fluorescence kinetic; further: potency means the concentration at half of the fitted maximal effect; on the % scale 0 is the no-effect control and ±100 the full control effect
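Human Pol beta at 10 nM; strand-displacement substrate 50 nM final. Compound exposure 15 min at room temperature before start, reaction 10 min at room temperature.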
POLI inh: inhibitors of human DNA polymerase iota; Q9UNA4; Potency, µM (top dose mostly 115 µM), without a hit: at the top dose activity, negative = inhibition, actives largely listed as inhibitors; 1% of 390,000 active; Pol iota fluorescent replication assay, 10 min; further: potency means the concentration at half of the fitted maximal effect
Target sequence (Q9UNA4 whole entry, looked up): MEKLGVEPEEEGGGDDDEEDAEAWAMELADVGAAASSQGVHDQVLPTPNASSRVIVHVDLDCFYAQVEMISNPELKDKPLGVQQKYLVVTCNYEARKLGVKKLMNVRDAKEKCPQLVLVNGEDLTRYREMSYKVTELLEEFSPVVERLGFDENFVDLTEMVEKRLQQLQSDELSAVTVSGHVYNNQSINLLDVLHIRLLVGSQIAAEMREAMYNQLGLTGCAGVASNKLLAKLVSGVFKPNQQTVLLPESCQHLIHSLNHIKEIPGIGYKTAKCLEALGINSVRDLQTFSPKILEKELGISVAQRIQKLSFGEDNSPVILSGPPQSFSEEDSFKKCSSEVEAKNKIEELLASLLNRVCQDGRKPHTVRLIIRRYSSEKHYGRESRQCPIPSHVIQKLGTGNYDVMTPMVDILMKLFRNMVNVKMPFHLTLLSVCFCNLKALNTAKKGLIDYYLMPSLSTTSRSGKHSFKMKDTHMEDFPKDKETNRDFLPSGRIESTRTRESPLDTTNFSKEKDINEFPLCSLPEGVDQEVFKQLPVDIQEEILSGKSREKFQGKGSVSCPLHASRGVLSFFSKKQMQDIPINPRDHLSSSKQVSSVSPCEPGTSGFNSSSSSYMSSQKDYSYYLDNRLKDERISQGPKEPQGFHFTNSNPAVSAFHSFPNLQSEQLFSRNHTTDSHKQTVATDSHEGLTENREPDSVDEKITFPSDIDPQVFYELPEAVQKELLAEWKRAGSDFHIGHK
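Fluorescent replication assay read twice, at 0 min and 10 min after adding 50 nM (final) substrate. Enzyme (10 nM) and compounds were first incubated 15 min at room temperature; enzyme-free buffer wells were negative controls.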
Pol kappa inh-1: DNA polymerase kappa (human) inhibition. Q9UBT6. purified Pol kappa, fluorescent DNA synthesis assay, 10 min. Potency, µM (top dose mostly 107 µM), without a hit: at the top dose activity, negative = inhibition, actives largely listed as inhibitors. 0.53% of 400,000 active. AID 588579; further: potency means the concentration at half of the fitted maximal effect; on the % scale 0 is the no-effect control and ±100 the full control effect
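Fluorescent qHTS in 1536-well format: enzyme (10 nM) and compound sat 15 min at room temperature before 50 nM substrate (final) was added. Signal taken at 0 and 10 min; no-enzyme buffer wells were negative controls.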
Pol eta inh-1: blocks human DNA polymerase eta activity. recombinant Pol eta, fluorescent DNA replication assay. Potency, µM (highest dose often 114 µM), inactives show at the highest dose activity change, negative = inhibition, hits mostly inhibitors. 1.2% of 390,000 active. Q9Y253. AID 588591; further: potency means the concentration at half of the fitted maximal effect; on the % scale 0 is the no-effect control and ±100 the full control effect
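Pol eta (10 nM) was preincubated with compounds for 15 min at room temperature, after which fluorescent replication substrate (50 nM final) was added to start the reaction. Fluorescence was read kinetically at 0 and 10 min.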
GALK confirm: confirmation of human galactokinase (GALK) inhibitors. shares compounds with Pol eta inh-1. purified GALK, Kinase-Glo ATP depletion luminescence. Potency, µM (doses to about 115 µM), inactives show top-dose activity, negative = inhibition, usual class: inhibitors. 70% of 150 active. AID 2015
GALK redox cs: redox cycling activity in phenol red-HRP assay; shares compounds with Pol eta inh-1; Phenol red-HRP H2O2 redox cycling, absorbance 600 nm; Potency, µM (top dose mostly 115 µM), inactives show at the highest dose activity change, negative = H2O2 signal, hits mostly inhibitors; 40% of 150 active; AID 2035
HEK293 tox: counter-screen for GALK inhibitors: HEK293 cell cytotoxicity; shares compounds with Pol eta inh-1; HEK-293 viability, ATP luminescence (CellTiter-Glo), 24/48 h; Potency, µM (series often up to 46.1 µM), for inactives: at the top dose activity change, negative = cytotoxicity, usual class: inhibitors; 10% of 170 active; AID 2547; further: potency means the concentration at half of the fitted maximal effect; on the % scale 0 is the no-effect control and ±100 the full control effect
Pol kappa inh-2: Pol kappa (human) inhibition, cherry-pick confirmation; shares compounds with Pol eta inh-1; purified Pol-kappa, fluorescent strand-displacement substrate; Potency, µM, actives largely listed as inhibitors; 76% of 920 active; further: potency means the concentration at half of the fitted maximal effect
Pol eta inh-2: Pol eta (human) inhibition, cherry-pick confirmation; shares compounds with Pol eta inh-1; Pol eta primer extension, TAMRA/BHQ fluorescence, 10 min; Potency, µM, most hits filed as inhibitors; 64% of 2,600 active; further: potency means the concentration at half of the fitted maximal effect
* hit, by the source's call; ? = inconclusive; . = no result given; [ ] = another dose, or the depositor's remark. The call rests on the fitted dose curve; in most records, active means well fitted curve in the direction sought with a large enough effect; inconclusive means small, poorly fitted or top-dose-only effect, or another doubt; inactive means no such curve, though single readings can be large; an effect the other way counts as inactive or inconclusive.

SMILES	FEN1 inhibitor	WRN inhibitor	Pol beta inh	POLI inh	Pol kappa inh-1	Pol eta inh-1	Pol eta inh-2	others
CCNC(=O)C1(C)CCCN(CC(=O)c2ccccc2OC)C1 (configuration not stated)	.	11.4%	.	.	.	.	.
O=C1c2ccccc2C(=O)C1c1ccccn1	-1.0%	-1.4%	-1.4%	23.7%	4.1%	?	.
Cc1ccc(Cl)c2c1N[C@@H](c1ccc(C(=O)O)cc1)[C@H]1CC=C[C@@H]21	-34.1%	.	15.8µM*	31.6µM*	31.6µM*	?	?	Pol kappa inh-2=75.2*
COc1cc(-c2nc3ccccn3c2/N=C/c2ccccc2)ccc1O	2.4%	-14.8%	-3.6%	?	-7.6%[60.1 µM]	-20.6%	.
COc1ccc(C)cc1NC(=O)CCS(=O)(=O)c1ccc2c(c1)CC(=O)N2C	-1.0%	.	-2.0%	17.4%	-19.4%	-8.3%	.
Cc1ccnc(NS(=O)(=O)c2ccc(NC(=O)Cc3ccc(F)cc3)cc2)n1	-2.7%	2.2%	5.9%	4.8%	7.1%	4.7%	.
Cc1ccc(C)c(NC(=O)CSc2ncc3c(n2)-c2ccccc2N(Cc2ccccc2C)S3(=O)=O)c1	20.9%	.	3.4%	17.8%	-7.7%	-17.5%	.
Cc1ccc(S(=O)c2ccc([N+](=O)[O-])c3nonc23)cc1 (configuration not stated)	.	79.4µM*	.	.	.	14.1µM*	33.8*	Pol kappa inh-2=?
CCOC(=O)N1CCN(C(=O)CN(c2ccc(C)cc2C)S(=O)(=O)c2ccccc2)CC1	-4.1%	.	2.5%	17.3%	-0.8%	-6.6%	.
CCCCn1c(N)c(-c2nc3ccccc3s2)c2c([N+](=O)[O-])nn(C)c(=O)c21	3.9%	-15.7%	-6.7%	-17.1%	14.1%	-6.6%	.
O=C(COCc1cc(-c2cccs2)on1)N1CCN(c2ccc(F)cc2)CC1	-17.5%	.	-2.6%	18.0%	-4.0%	0.3%	.
Oc1ccc(/C=N/n2c(COc3ccccc3)n[nH]c2=S)cc1O	2.5%	?	6.31µM*	6.31µM*	20µM*	?	16.9*
COc1cccc(CNC(=O)CN2C(=O)CSc3c2c(C)nn3-c2ccccc2)c1	-1.4%	.	0.4%	34.9%	0.0%	-19.1%	.
O=c1c2ccccc2[nH]c2ccc(O)cc12	?	50.1µM*	17.8µM*	?	79.4µM*	17.8µM*	53.6*
CC(c1ccccc1)N1C(=O)c2ccc(C(=O)Nc3ccc(Br)cc3C(=O)O)cc2C1=O (configuration not stated)	-32.1%	-15.2%[11.6 µM]	14.0%	-12.6%	-8.3%	50.1µM*	75.7*
CC1=CCC(C(=O)O)C(C(=O)NC2CCCCC2)C1 (configuration not stated)	1.5%	-10.0%[11.6 µM]	28.2µM*	?	-41.2%	20µM*	84.9*	Pol kappa inh-2=84.4*
CCOCCCNC(=O)c1c[nH]c2ccc(S(=O)(=O)Nc3cccc(Cl)c3C)cc2c1=O	-16.0%	.	28.2µM*	?	?	31.6µM*	84.9*	Pol kappa inh-2=21.2*
NC(=O)NC(=O)CC1S/C(=N/N=C2\CSC(=O)N2)NC1=O (configuration not stated)	-12.5%	-4.1%[57.1 µM]	-15.5%	?	-21.7%	-9.5%	.
O=C(O)/C=C/C(=O)Nc1ccc(C2(c3ccc(NC(=O)/C=C/C(=O)O)cc3)c3ccccc3-c3ccccc32)cc1	11.2%	-16.4%[11.6 µM]	50.1µM*	?	-11.9%	50.1µM*	?
O=C(/C=C/c1ccco1)Nc1cccc(NC(=O)/C=C/c2ccco2)n1	1.6%	-15.7%[11.6 µM]	25.1µM*	35.5µM*	-29.8%	20µM*	?
O=C(Nc1ccccc1)c1ccc(N2CCN(c3ccccc3)CC2)c(S(=O)(=O)N2CCOCC2)c1	-8.0%	-3.2%	-11.0%	14.3%	-12.0%	-1.8%	.
CC(C)C(NC(=O)/C(=C\c1ccco1)NC(=O)c1ccco1)C(=O)O (configuration not stated)	-7.8%	-3.9%	22.4µM*	-2.1%	?	20µM*	.	Pol kappa inh-2=?
Cc1ccc(/C=C2/Sc3ccccc3N(CC(=O)NCC3CCCO3)C2=O)cc1 (configuration not stated)	-13.0%	-3.3%	-3.1%	-1.4%	-14.9%	-15.7%	.
CN(C)c1ccc(/C=C/C(=O)c2ccccc2)cc1[N+](=O)[O-]	-12.0%	6.7%	-28.4%	-1.1%	-16.8%	-13.0%	.
CCCCNC(=O)c1cc2cccc([N+](=O)[O-])c2[nH]1	-6.5%	-3.7%	2.2%	59.1%	1.4%	-5.0%	.
SMILES	FEN1 inhibitor	WRN inhibitor	Pol beta inh	POLI inh	Pol kappa inh-1	Pol eta inh-1	Pol eta inh-2	others
CNc1nc(N2CCCN(C)CC2)nc2cc(OC)c(OC)cc12	?	.	.	?	-22.9%	.	.
CC1=C(C)CC(C(=O)NC2CCCC2)C(C(=O)O)C1 (configuration not stated)	0.9%	12.4%	-10.7%	1.7%	13.0%	-8.6%	.
O=C(O)/C(=C/c1ccco1)NC(=O)c1ccc(Br)o1	-2.0%	-16.0%	?	?	-43.9%	?	60.1*
Cn1c(NCC2CCCCC2)nc2cc(-c3ccsc3)sc2c1=O	.	-5.5%	.	.	.	.	.
CCOC(=O)c1cccc(-n2cccc2/C=C2\NC(=O)N(CC(=O)O)C2=O)c1	4.2%	.	.	41.3%	-1.8%	-14.6%	.
COc1ccccc1/C=c1\sc2nc(-c3ccccc3OC)nn2c1=O	-0.2%	-5.3%	2.8%	-5.2%	-7.8%	-2.1%	.
Cc1cccc(Nc2nc3c(S(=O)(=O)c4ccc(Br)cc4)nnn3c3ccsc23)c1C	3.2%	.	60.6%	-7.1%	-1.3%	1.9%	.
CCOc1ccc(CN(C(=O)/C=C/c2ccco2)C2CCS(=O)(=O)C2)cc1 (configuration not stated)	-7.0%	2.5%	?	?	-20.4%	-0.2%	.
CCc1cc[n+](C2=C([O-])c3ccccc3C(=O)/C2=N\S(=O)(=O)c2cccs2)cc1	1.5%	-32.1%	?	?	-19.0%	50.1µM*	75.7*
CCOC(=O)c1cc(-c2ccc(/C=C3/C(=O)N(c4ccc(C(=O)O)cc4)N=C3C)o2)ccc1Cl	-21.5%	-22.8%[11.6 µM]	-13.3%	1.41µM*	?	17.8µM*	.	GALK confirm=21.1µM*;GALK redox cs=11.9µM*;HEK293 tox=14.4%
O=C(NN1C(=O)/C(=C/c2ccc(O)c(O)c2)SC1=S)c1ccccc1	-33.9%	?	17.8µM*	22.4µM*	39.8µM*	1.12µM*	?
O=c1c(-c2ccc(Cl)cc2)nc2cnc(N3CCNCC3)nc2n1Cc1ccc(F)cc1	.	.	.	.	-3.5%[60.1 µM]	.	.
